FLuc counter: qHTS profiling assay for firefly luciferase inhibitor/activator using purifed enzyme and Km concentrations of substrates (counterscreen for miR-21 project); Luciferin 4-monooxygenase (Photinus pyralis), P08659; purified FLuc, Km substrates, luminescence inhibition; Potency, µM (highest dose often 57.5 µM), inactives show at the highest dose activity change, negative = inhibition, actives largely listed as inhibitors; actives 6.9% (n = 360,000); AID 588342, 2011;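 note: plate controls were vehicle for no effect and reference inhibitor for full effect; nearly all actives have a fitted effect of over 55% in size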
Target sequence (P08659 whole entry, looked up): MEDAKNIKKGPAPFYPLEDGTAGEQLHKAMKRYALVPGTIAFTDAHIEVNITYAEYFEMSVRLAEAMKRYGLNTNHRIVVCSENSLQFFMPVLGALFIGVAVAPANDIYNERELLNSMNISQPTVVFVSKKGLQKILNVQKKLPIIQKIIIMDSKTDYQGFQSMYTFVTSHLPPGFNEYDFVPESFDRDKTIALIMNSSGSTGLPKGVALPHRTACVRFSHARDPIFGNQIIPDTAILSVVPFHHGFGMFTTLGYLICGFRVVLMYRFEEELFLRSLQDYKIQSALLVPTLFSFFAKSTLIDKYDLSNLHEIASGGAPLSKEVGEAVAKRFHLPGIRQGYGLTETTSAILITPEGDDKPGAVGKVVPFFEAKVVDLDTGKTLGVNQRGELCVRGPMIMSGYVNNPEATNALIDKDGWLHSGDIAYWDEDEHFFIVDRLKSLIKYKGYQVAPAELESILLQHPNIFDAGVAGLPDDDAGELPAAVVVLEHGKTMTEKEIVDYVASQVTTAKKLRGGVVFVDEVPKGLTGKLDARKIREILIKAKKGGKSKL
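Biochemical qHTS of compounds, final roughly 60 µM downward over six points, against 10 nM purified firefly luciferase using Km concentrations of substrates (10 uM D-luciferin, 10 uM ATP) in Tris acetate pH 7.5 buffer; luminescence output.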
SMN2 splice enh: qHTS Assay for Enhancers of SMN2 Splice Variant Expression; actives 2.8% (n = 210,000); HEK293 SMN2-luciferase splicing reporter, luminescence, 30-36 h; Potency, µM (top dose mostly 46.1 µM), without a hit: at the top dose activity change, positive = activation, most hits filed as activators; AID 1458, 2008; note: % of control where 0% means no effect; nearly all actives have a fitted effect of over 55% in size
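qHTS luciferase splicing reporter: luminescence rises when SMN2 exon 7 is included in transfected HEK293 cells. Compound exposure lasted 30-36 h at 37C, with 4.5 mM final sodium butyrate as control, followed by a ONE-Glo read.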
Rab9 prom act: qHTS Assay for Rab9 Promoter Activators; Huh7 Rab9 promoter-luciferase reporter, luminescence, 24 h; Potency, µM (doses to about 9.22 µM), for inactives: at the top dose activation, negative = inhibition, actives largely listed as activators; actives 2.8% (n = 320,000); AID 485297, 2010; note: % of control where 0% means no effect; nearly all actives have a fitted effect of over 60% in size
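Cells were plated at 1500 per well in reduced-serum medium with 10% FBS and left 2 h. Compound in DMSO was then added for 24 h at 37 °C. Reporter signal was read by luminescence after 10 min with luciferase detection reagent.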
Luc counter: Counterscreen for Luciferase (Kinase-Glo TM) Inhibition. AID 1379, 2008. Kinase-Glo luciferase, ATP luminescence, 8 min. Potency, µM (series often up to 38.3 µM), for inactives: at the highest dose activity change, negative = inhibition, usual class: inhibitors. Luciferin 4-monooxygenase (Photuris pensylvanica), Q27757. actives 0.28% (n = 200,000); note: % is set by controls: 0 for no effect and ±100 for the full control effect; nearly all actives have a fitted effect of over 60% in size
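Recombinant Kinase-Glo luciferase, 10 uM ATP (linear range), luciferin; imidazole pH 7.2 / KCl / MgCl2 / Tween / BSA buffer; 8 min RT; luminescence.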
ELG1 genotoxic: qHTS screen for small molecules that induce genotoxicity in human embryonic kidney (HEK293T) cells expressing luciferase-tagged ELG1. HEK293T ELG1-luciferase reporter, luminescence, 16 h. Potency, µM (top dose mostly 46 µM), for the others: at the highest dose activity change, positive = activation, most hits filed as activators. actives 1.3% (n = 330,000). AID 504466, 2011; note: % of control where 0% means no effect; nearly all actives have a fitted effect of over 60% in size
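Luminescence read-out: rising ELG1-luciferase signal, reflecting elevated ELG1 protein under genetic stress, flags genotoxic compounds. Cells were treated for 16 hr at 37 °C before ONE-Glo detection.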
NPC1 promoter act: qHTS Assay for NPC1 Promoter Activators; Huh7 NPC1 promoter luciferase reporter, 24 h; Potency, µM (highest dose often 9.22 µM), for inactives: at the highest dose activation, actives largely listed as activators; actives 2.4% (n = 320,000); AID 485313, 2010; note: % of control where 0% means no effect; nearly all actives have a fitted effect of over 60% in size
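NPC1 promoter–luciferase Huh7 cells; 24 h compound; luminescence.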
* hit, by the source's call; ? = inconclusive; / = no result given; [ ] = remark or other dose. Only some compounds are listed: those with a hit (about 7.4% of all), similar ones and a draw of the others. Calls come from the whole dose curve; as a rule, active = well fitted curve in the direction sought with a large enough effect; inconclusive = small, poorly fitted or top-dose-only effect, or another doubt; inactive = no such curve, though single readings can be large; an effect the other way counts as inactive or inconclusive. Potency is the fitted concentration of half-maximal effect.

SMILES | FLuc counter | SMN2 splice enh | Rab9 prom act | Luc counter | ELG1 genotoxic | NPC1 promoter act
O=C(c1cc(-c2ccc(Cl)cc2Cl)on1)N1CCCCCC1 | 1.2µM* | / | 0.71µM* | / | 4.6µM* | 0.71µM*
CCC1CCCCN1C(=O)CSc1nc(-c2ccc(OC)cc2)cc(C(F)(F)F)n1 (stereo not given) | -5% | -16% | / | / | / | /
COc1ccc(/C=C2\SC(=S)N(N3CCOCC3)C2=O)c(OC)c1 | ? | / | 0% | / | 9% | 3%
COc1cccc(NC(=O)COc2ccccc2)c1 | ? | / | 19% | / | ? | ?
Cc1ccc(CN2CCN(CC(C)C)C(CCO)C2)s1 (stereo not given) | 17µM* | / | ? | -2% | ? | 25%
Cc1ccc2oc(-c3ccccc3)cc(=O)c2c1 | / | / | / | -5% | / | /
CSc1nncc(/C(C)=N\Nc2cccc(C)c2)n1 | -5% | -14% | 9% | -7% | 7% | 5%
CCCCOC(=O)Cn1nnc2sc(-c3ccccc3)cc2c1=O | -3% | -1% | / | / | / | /
O=C1/C(=C\c2ccc(O)c(O)c2)C(c2ccccc2)=NN1c1ccccc1 | 19µM* | -2% | -13% | -10% | 8% | -12%
Cc1ccc2[nH]c(=O)c(CN(Cc3ccco3)S(=O)(=O)c3c(C)ccc4nsnc34)cc2c1 | 3%[2.3 µM] | 7.9µM* | -17% | -2% | -14% | -5%
O=C(COc1cc(Cl)c(Cl)cc1Cl)NC(=O)Nc1ccc2c(c1)OCCO2 | 21µM* | 18µM* | ? | 1% | ? | ?
Cc1cccc(C(=O)Nc2sc3c(c2C(=O)O)CCCC3)c1 | 15µM* | 15% | 28% | / | 0% | 23%
Cn1c(/C=N/NC(=O)c2ccccc2)nc2ccccc21 | -14% | -17% | 12% | 0% | 3% | 12%
C=C(C)C1Cc2cc3ccc(=O)oc3cc2O1 (stereo not given) | 13µM* | -11%[1.84 µM] | ? | -2% | ? | 14%
Cc1cccc(C)c1NC(=S)/N=C/N(C)C | 1% | -7% | -3% | 2% | 0% | -7%
CCN(c1ccc(OC)cc1)S(=O)(=O)c1ccc2[nH]c3c(c2c1)CCCCC3 | -7% | / | / | / | / | /
CC(C)NC(=O)c1ccc(-c2ccccc2C(F)(F)F)o1 | ? | ? | 25% | 0% | 10% | 22%
COc1ccc(/C(=N\Nc2ccccc2C(=O)O)c2ccccc2)cc1 | 9.5µM* | -31% | 26% | 2% | 12% | 17%
CC(C)c1cc(C(=O)Nc2ccc3c(c2)OCO3)no1 | 3.4µM* | 7.1µM* | 1.6µM* | -6% | 2.1µM* | 2.8µM*
CC(=O)NC1C(O)C[C@@](O)(C(=O)O)OC1[C@@H](O)C(O)CO (stereo not given in full) | / | -5% | / | -4% | / | /
Cc1nc2c3cc(F)ccc3n(Cc3ccccc3)c2s1 | -2% | -5% | -6% | 3% | 18% | -2%
O=C(NC(=S)Nc1ccc2nc[nH]c2c1)c1ccccc1 | ? | / | 4µM* | / | ? | 2.8µM*
O=C1CCCC(O)=C1N=Nc1ccc2c(c1)OCO2 | 9.5µM* | 16µM* | 3.2µM* | ? | 16µM* | ?
O=C(c1cnn(-c2ccccc2)c1)c1cc(Br)ccc1O | 6% | / | 1% | / | 1% | -2%
COc1ccc(-c2nc3nc(C)c(Cc4ccccc4)c(=O)n3[nH]2)cc1 | 9.5µM* | ? | 14% | 0% | ? | 13%
SMILES | FLuc counter | SMN2 splice enh | Rab9 prom act | Luc counter | ELG1 genotoxic | NPC1 promoter act
O=C(COC(=O)c1ccccc1Cl)Nc1cccnc1Cl | ? | / | 0% | / | 2% | 0%
O=C(Nc1cccc(-c2cnc3ccccc3n2)c1)c1ccncc1 | ? | 4% | 0% | 0% | 2% | 1%
CC(C)c1ccc(NC(=O)c2sccc2-n2cccc2)cc1 | ? | / | 2.8µM* | / | 5% | 4µM*
Cc1nc2ccccn2c1-c1csc(Nc2cccc(O)c2)n1 | -7% | / | -1% | -3% | 2% | 1%
C/C(=C\c1ccccc1)C(=O)Nc1ccc(Cl)cn1 | ? | / | 0.79µM* | / | 9.2µM* | 1.8µM*
O=C1c2ccccc2CCC1CNCCc1ccc(O)cc1 (stereo not given) | / | -80% | / | / | / | /
COc1ccc(/C=N/NC(=O)CNC(=O)COc2ccccc2)cc1 | -3% | 5% | 0% | -2% | -3% | -2%
CC(=Nc1ccc(C)cc1)c1sc2ccccc2c1O | 0.43µM* | 0.63µM* | 0.89µM* | -7% | 0.73µM* | 1.8µM*
COc1ccc2nc(NC(=O)CCNC(=O)c3ccco3)sc2c1 | 12µM* | / | 3.2µM* | / | ? | 3.2µM*
Cc1ccc(-c2nc(-c3ccccn3)no2)cc1[N+](=O)[O-] | 1.5µM* | / | 0.32µM* | / | 2.1µM* | 0.32µM*
CC/C=C\C/C=C\C/C=C\C/C=C\C/C=C\C/C=C\CCC(N)=O | / | 2% | / | -1% | / | /
O=c1[nH]c2ccccc2cc1-c1nnn(-c2ccc(F)cc2)n1 | 1.9µM* | / | 2.5µM* | / | ? | 3.5µM*
Cc1ccc(C(=O)Nc2nc3ccccc3s2)s1 | 0.54µM* | -14% | 0.4µM* | 13µM* | ? | 0.63µM*
COC(=O)N/N=C(\C)c1ccco1 | -2% | -1% | 3% | -4% | -9% | -2%
CCC(=O)N1CCc2cc(S(=O)(=O)NC(Cc3ccccc3)C(=O)NCc3cccc(OC)c3)ccc21 (stereo not given) | -8% | -2% | / | / | / | /
CC(=O)N1c2ccc(S(=O)(=O)N3CCCCCC3)cc2CC1C(=O)NC(C)C (stereo not given) | -2% | / | / | / | / | /
Oc1ccc2ccccc2c1C=NCc1cn2ccsc2n1 | 19µM* | 9% | -3% | 1% | 2% | -3%
O=C(/C=C/c1ccc(OCCCF)cc1)N1CCOCC1 | 24µM* | / | ? | / | ? | ?
CC1=CC2=NC(=O)/C(=C\c3cc(C)n(-c4ccccc4)c3C)C(=N)N2O1 | 5.4µM* | 2%[1.84 µM] | 0% | -2% | -2% | 1%
CC(/C=C1\SC(=S)N(CCC(=O)Nc2cccc(C(=O)O)c2)C1=O)=C\c1ccccc1 | 24µM* | / | 0% | / | 0% | -4%
Oc1ccc(/C=N/n2c(-c3ccco3)csc2=Nc2cccnc2)c(O)c1 | ? | -28% | -18% | 3% | 7% | -1%
O=c1c2cc(-c3ccccc3)sc2ncn1/N=C/c1ccco1 | 8.5µM* | 10% | 3.5µM* | -3% | ? | ?
